Results on 25 molecules are retold here after PubChem BioAssay.

Inconclusive results are not listed. Calls of active or inactive are those of the source. Unless noted, the limit is not given here; nearly all actives have AC50 up to about 26 µM.

A short description of experiment [1]: growth inhibition of DIPG glioma cells, dose response, cell-based, SU-DIPG-XVII, MIPE5.0, CellTiter-Glo, qHTS (AID 1347060).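 As to AC50: cells exposed to compound for 48 hours before viability readout.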 The note with it: SU-DIPG-XVII viability, CellTiter-Glo ATP luminescence.
Experiment [2] in a line: growth inhibition of DIPG glioma cells, dose response, cell-based, SU-DIPG-XIII, MIPE5.0, CellTiter-Glo, qHTS (AID 1347064; cut-off not given, nearly all actives have AC50 up to about 23 µM;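 as to AC50: cells exposed to compound for 48 hours before the viability read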). The note with it: SU-DIPG-XIII viability, CellTiter-Glo ATP luminescence.
Experiment [3] is described as follows: viability loss in pontine glioma line – cell-based, SU-DIPG-XXV, MIPE5.0, CellTiter-Glo, qHTS, dose response (AID 1347065).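 Also: cells exposed to compound for 48 hours before ATP readout.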 The note with it: CellTiter-Glo ATP luminescence.
A short description of experiment [4]: SU-DIPG-XXV glioma cell viability, MIPE5.0 library, qHTS (AID 1347068; cut-off not given, nearly all actives have IC50 up to about 30 µM;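 as to IC50: cells exposed to compound for 48 hours before viability readout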).
Experiment [5] can be described thus: JHH-DIPG-1 glioma cell viability, MIPE5.0 library, CellTiter-Glo luminescence, qHTS (AID 1347067).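 Also: cells exposed to compound for 48 hours before readout.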 To be noted: JHH-DIPG-1 glioma viability, CellTiter-Glo ATP luminescence.
Experiment [6] can be described thus: sensitizers of A549 cells to miR-34 induction, primary screen, imaging, A549 dox-inducible miR-34, nuclei and caspase counts (AID 1347080;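 active = compounds whose cell count with miR-34 switched on is under 0.7 times the count with it off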). The note with it: A549 miR-34 inducible, Hoechst nuclei count, 48 h.
Experiment [7] can be described thus: survival rescue of mitochondrial mutant cells in low glucose, primary screen, MELAS cybrids, Rieske KO mouse fibroblasts, CellTiter-Glo (AID 1508586;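 active = mean z-score across replicates of 1.96 or higher in either the MELAS or the Rieske mutant cell line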;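 also: z relative to plate mean and SD of compound and empty wells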).
A short description of experiment [8]: ovarian cancer cell viability with rucaparib, profiling panel, oncology-focused library, rucaparib conditional (AID 1508598;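 active = normalized viability below 100% at a tested concentration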). The note with it: patient-derived ovarian cancer cells, CellTiter-Glo viability, 144 h, stronger effect = lower value.
Setting [9] is: stronger effect = lower value, cell number ratio, induced over uninduced.
Setting [10] is: measured here: relative caspase fold change +Dox/-Dox.
[11] abbreviates: measured here: total cells with miR-34 induction, stronger effect = lower value.
The mark [12] stands for this setting: measured here: total cells without miR-34 induction.
Where [13] appears, read: MELAS cybrid survival, CellTiter-Glo 48 h, stronger effect = higher value.
[14] abbreviates: Rieske KO mouse fibroblast survival, CellTiter-Glo 72 h.

With `Cn1ncc(Cl)c1-c1cc(C(=O)N[C@H](CN)Cc2cccc(F)c2)sc1Cl`, the AC50 in experiment [1] is 5.9 µM (active); in experiment [2], 2.95 µM (active); in experiment [3], 3.72 µM (active). Besides, the molecule was classed as inactive in experiment [4].
Turning to `Cc1nc(-c2cn3c(n2)-c2ccc(-c4cnn(C(C)(C)C(N)=O)c4)cc2OCC3)n(C(C)C)n1`, the AC50 was 0.525 µM (active) in experiment [1], 0.295 µM (active) in experiment [2] and 0.105 µM (active) in experiment [3]. Moreover, the IC50 in experiment [4] was 1.66 µM (active).
The like results for `COc1ccc([C@@H](O)[C@@H](C)Oc2ccc([C@H]3O[C@H](c4ccc(O[C@H](C)[C@H](O)c5ccc(OC)c(OC)c5)c(OC)c4)[C@H](C)[C@H]3C)cc2OC)cc1OC` were, in that order, 20.9 µM (active), 5.9 µM (active), 10.5 µM (active) and 11.8 µM (active).
Consider `Cc1ncc(Cl)cc1NCc1ccc(C(=O)NC(CC2CCCC2)C(=O)NC2CC2)s1` (stereo not drawn), for which the result in experiment [1], in experiment [2], in experiment [3] and in experiment [4] was inactive.
Turning to `C=CC(=O)N1CC/C(=C\c2ccc(F)c([N+](=O)[O-])c2)C(=O)/C(=C/c2ccc(F)c([N+](=O)[O-])c2)C1`, the half-maximal activity concentration (AC50) is 0.0742 µM (active) in experiment [1], 0.059 µM (active) in experiment [2] and 0.0934 µM (active) in experiment [3]. Moreover, in experiment [4], the IC50 is 0.186 µM (active).
As for `Cc1cc(F)c(C(=O)Nc2cccc(-c3nncn3C(C)C)n2)cc1-n1cnc(C2CC2)c1`, the AC50 in experiment [1] was 16.6 µM (active); in experiment [2] it was 18.6 µM (active); in experiment [3], 18.6 µM (active). In addition, the IC50 in experiment [4] is 18.6 µM (active).
As for `C/C(=N\NC(=O)c1cccc(S(=O)(=O)N2CCOCC2)c1)c1cc(Cl)ccc1O`, the AC50 was 18.6 µM (active) in experiment [1], 9.34 µM (active) in experiment [2] and 16.6 µM (active) in experiment [3]. Moreover, the call in experiment [4] was inactive.
Regarding `N#CCC1(n2cc(-c3ncnc4[nH]ccc34)cn2)CN(C2CCN(C(=O)c3ccnc(C(F)(F)F)c3F)CC2)C1`, the result in experiment [1], in experiment [2], in experiment [3] and in experiment [4] was inactive.
`O=C1CC(c2c[nH]c3ccc(F)cc23)C(=O)N1` (stereo not drawn): the result in experiment [1], in experiment [2], in experiment [3] and in experiment [4] was inactive.
For the molecule `Cc1ccc(-c2nc(N)nc3c2nnn3Cc2cccc(CO[C@H]3CCOC3)n2)o1`, the call in experiment [1], in experiment [2], in experiment [3] and in experiment [4] was inactive.
As for `CN1CCN(c2ccc(-c3cccc(CN4CCOCC4)c3)cc2NC(=O)c2c[nH]c(=O)cc2C(F)(F)F)CC1`, the result in experiment [1], in experiment [2], in experiment [3] and in experiment [4] was inactive.
For the molecule `COc1cc(/C=C(\C#N)C(=O)Nc2nnc(C(F)(F)F)s2)ccc1OCc1ccc(C(F)(F)F)cc1C(F)(F)F`, the half-maximal activity concentration (AC50) is 5.25 µM (active) in experiment [1], 4.17 µM (active) in experiment [2], 3.72 µM (active) in experiment [3] and 14.8 µM (active) in experiment [5]. Further, the fold change is 0.986 (inactive) in experiment [6] (setting [9]) and 0.417 in experiment [6] (setting [10]). Besides, the cell count turned out to be 1620 in experiment [6] (setting [11]) and 1640 in experiment [6] (setting [12]).
With `CNC(=O)c1cccc2cc(Oc3ccnc4cc(OCC5(N)CC5)c(OC)cc34)ccc12`, the values for the half-maximal activity concentration (AC50) in experiment [1], in experiment [2] and in experiment [3] were 1.48 µM (active), 1.32 µM (active) and 1.86 µM (active), respectively. Also, in experiment [4], the IC50 was 7.42 µM (active).
As to `Cc1c(NC(=O)OCC2COCCN2)cn2ncnc(Nc3ccc4c(cnn4Cc4cccc(F)c4)c3)c12` (stereo not drawn), the AC50 was 18.6 µM (active) in experiment [1], 23.5 µM (active) in experiment [2], 23.5 µM (active) in experiment [3] and 20.9 µM (active) in experiment [5]. Besides, the values for the fold change in experiment [6] (setting [9]) and in experiment [6] (setting [10]) were 1.04 (inactive) and 0.875, respectively. Besides, the cell count in experiment [6] (setting [11]) came out at 4510; in experiment [6] (setting [12]) it was 4340. Further, the figures for the z-score in experiment [7] (setting [13]) and in experiment [7] (setting [14]) were -0.264 (inactive) and 0.355, respectively.
`C[C@H]1COCCN1c1cc(C2(S(=O)(=O)C3CC3)CC2)nc(-c2ccc(NC(=S)NCCO)cc2)n1`: the AC50 in experiment [1] is 0.295 µM (active); in experiment [2], 0.332 µM (active); in experiment [3], 0.0263 µM (active). The IC50 in experiment [4] is 4.68 µM (active).
With `O=C(O)c1ccc(CN2CCC(CN[C@@H]3C[C@H]3c3ccccc3)CC2)cc1`, the result in experiment [1], in experiment [2], in experiment [3] and in experiment [4] was inactive.
As to `COc1cc([C@@H](CC(=O)O)c2ccc(C)c(CN3C[C@@H](C)Oc4ccccc4S3(=O)=O)c2)cc2nnn(C)c12`, the call in experiment [1], in experiment [2], in experiment [3] and in experiment [4] was inactive.
In the case of `COc1cccc(OCCCN)c1-c1cc(Nc2cnc(C#N)cn2)n[nH]1`, the values for the AC50 in experiment [1], in experiment [2] and in experiment [3] were 0.0332 µM (active), 0.0742 µM (active) and 0.059 µM (active), respectively. Besides, the molecule was classed as inactive in experiment [4].
As to `CC(C)Oc1ccc(-c2nn([C@@H](C)c3oc4ccc(F)cc4c(=O)c3-c3cccc(F)c3)c3ncnc(N)c23)cc1F`, the molecule was classed as inactive in experiment [1], in experiment [2], in experiment [3] and in experiment [4].
In the case of `CC(C)(O)c1coc(S(=O)(=O)NC(=O)Nc2c3c(cc4c2CCC4)CCC3)c1`, the molecule was called inactive in experiment [1], in experiment [2], in experiment [3] and in experiment [4].
Regarding `CCOC(=O)[C@@]1(CCCCCCOc2ccc(Cl)cc2)CO1`, the molecule was classed as inactive in experiment [1], in experiment [2], in experiment [3] and in experiment [4].
Take `OC[C@H]1O[C@@H](S[C@@H]2O[C@H](CO)[C@H](O)[C@H](n3cc(-c4cccc(F)c4)nn3)[C@H]2O)[C@H](O)[C@@H](n2cc(-c3cccc(F)c3)nn2)[C@H]1O`: the molecule was classed as inactive in experiment [1], in experiment [2], in experiment [3] and in experiment [4].
Consider `COc1cc2ncnc(Oc3cccc(NC(=O)Nc4cc(C(C)(C)C(F)(F)F)on4)c3)c2cc1OC`, for which the AC50 in experiment [1] was 5.9 µM (active); in experiment [2], 16.6 µM (active); in experiment [3], 10.5 µM (active); in experiment [5], 14.8 µM (active). Moreover, the fold change is 0.934 (inactive) in experiment [6] (setting [9]) and 0.373 in experiment [6] (setting [10]). Further, the cell count in experiment [6] (setting [11]) stood at 3270; in experiment [6] (setting [12]), 3490. Moreover, the z-score in experiment [7] (setting [13]) is -0.488 (inactive); in experiment [7] (setting [14]), 1.15.
Turning to `O=C(NOCC(O)CO)c1ccc(F)c(F)c1Nc1ccc(I)cc1F` (stereo not drawn), the AC50 is 0.417 µM (active) in experiment [1], 0.525 µM (active) in experiment [2], 0.934 µM (active) in experiment [3] and 0.166 µM (active) in experiment [5]. In addition, the fold change in experiment [6] (setting [9]) was 1.1 (inactive); in experiment [6] (setting [10]) it was 0.559. The cell count is 2790 in experiment [6] (setting [11]) and 2520 in experiment [6] (setting [12]). In addition, the values for the z-score in experiment [7] (setting [13]) and in experiment [7] (setting [14]) were -0.718 (inactive) and -0.702, respectively.
Regarding `Cc1nc2c(-c3cnc(N)nc3)nc(N3CCOCC3)nc2n1C(C)C`, the AC50 in experiment [1] was 0.742 µM (active); in experiment [2], 1.05 µM (active); in experiment [3] it was 0.332 µM (active); in experiment [5], 0.742 µM (active). In addition, the fold change in experiment [6] (setting [9]) is 0.815 (inactive); in experiment [6] (setting [10]), 0.682. Besides, the values for the cell count in experiment [6] (setting [11]) and in experiment [6] (setting [12]) were 1980 and 2430, respectively. The figures for the z-score in experiment [7] (setting [13]) and in experiment [7] (setting [14]) were 5.52 (active) and -0.403, respectively. Also, the viability was 117% (inactive) in experiment [8] (at 0.000305 µM, OCI-C5x cells, with rucaparib 10 µM, 100% = cells with rucaparib alone); 112% (inactive) in experiment [8] (at 0.000305 µM, OCI-C5x cells, without rucaparib); 108% (inactive) in experiment [8] (at 0.000305 µM, OCI-P5x cells, with rucaparib 20 µM, 100% = cells with rucaparib alone); 109% (inactive) in experiment [8] (at 0.000305 µM, OCI-P5x cells, without rucaparib); 120% (inactive) in experiment [8] (at 0.00122 µM, OCI-C5x cells, with rucaparib 10 µM, 100% = cells with rucaparib alone); 120% (inactive) in experiment [8] (at 0.00122 µM, OCI-C5x cells, without rucaparib). The viability in experiment [8] (at 0.00122 µM, OCI-P5x cells, with rucaparib 20 µM, 100% = cells with rucaparib alone) is 95.6% (active); in experiment [8] (at 0.00122 µM, OCI-P5x cells, without rucaparib), 109% (inactive); in experiment [8] (at 0.00488 µM, OCI-C5x cells, with rucaparib 10 µM, 100% = cells with rucaparib alone), 120% (inactive); in experiment [8] (at 0.00488 µM, OCI-C5x cells, without rucaparib), 116% (inactive); in experiment [8] (at 0.00488 µM, OCI-P5x cells, with rucaparib 20 µM, 100% = cells with rucaparib alone) it was 92.3% (active); in experiment [8] (at 0.00488 µM, OCI-P5x cells, without rucaparib), 113% (inactive). For the same molecule, the viability in experiment [8] (at 0.0195 µM, OCI-C5x cells, with rucaparib 10 µM, 100% = cells with rucaparib alone) is 111% (inactive); in experiment [8] (at 0.0195 µM, OCI-C5x cells, without rucaparib), 114% (inactive); in experiment [8] (at 0.0195 µM, OCI-P5x cells, with rucaparib 20 µM, 100% = cells with rucaparib alone), 90.3% (active); in experiment [8] (at 0.0195 µM, OCI-P5x cells, without rucaparib), 108% (inactive); in experiment [8] (at 0.0781 µM, OCI-C5x cells, with rucaparib 10 µM, 100% = cells with rucaparib alone) it was 98.8% (active); in experiment [8] (at 0.0781 µM, OCI-C5x cells, without rucaparib) it was 116% (inactive). For the same molecule, the viability in experiment [8] (at 0.0781 µM, OCI-P5x cells, with rucaparib 20 µM, 100% = cells with rucaparib alone) is 77.8% (active); in experiment [8] (at 0.0781 µM, OCI-P5x cells, without rucaparib), 97.3% (active).
